Tests used:
Assay in all cases: log2 ratio of Biotin-Ahx-Ub-VS probe labelling (fragment/DMSO); higher = less target engagement (more negative = stronger competition), active = hit call of the paper (q ≤ 0.05, log2 ratio ≤ -1)
Conditions in all cases: compound concentration: 200 uM; treatment time: 3 h
USP34 = USP34 (UniProt Q70CQ2)
Procedure, shortened: (§1)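 The table lists average log2 ratios of fragment over vehicle, from an unpaired t-test on global-median-normalised Spectronaut label-free quantities. Proteins with ≥2 unique peptides were used. Samples were HEK293T lysate (495 µg) treated in triplicate with fragment at 200 µM or vehicle for 3 h, then with Biotin-Ahx-Ub-VS (0.5 µM final) for 1 h, with labelled DUBs NeutrAvidin-enriched and run by diaPASEF LC-MS/MS.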

USP36 = molecular target: T1, USP36 (UniProt Q9P275)
T1 sequence (whole entry): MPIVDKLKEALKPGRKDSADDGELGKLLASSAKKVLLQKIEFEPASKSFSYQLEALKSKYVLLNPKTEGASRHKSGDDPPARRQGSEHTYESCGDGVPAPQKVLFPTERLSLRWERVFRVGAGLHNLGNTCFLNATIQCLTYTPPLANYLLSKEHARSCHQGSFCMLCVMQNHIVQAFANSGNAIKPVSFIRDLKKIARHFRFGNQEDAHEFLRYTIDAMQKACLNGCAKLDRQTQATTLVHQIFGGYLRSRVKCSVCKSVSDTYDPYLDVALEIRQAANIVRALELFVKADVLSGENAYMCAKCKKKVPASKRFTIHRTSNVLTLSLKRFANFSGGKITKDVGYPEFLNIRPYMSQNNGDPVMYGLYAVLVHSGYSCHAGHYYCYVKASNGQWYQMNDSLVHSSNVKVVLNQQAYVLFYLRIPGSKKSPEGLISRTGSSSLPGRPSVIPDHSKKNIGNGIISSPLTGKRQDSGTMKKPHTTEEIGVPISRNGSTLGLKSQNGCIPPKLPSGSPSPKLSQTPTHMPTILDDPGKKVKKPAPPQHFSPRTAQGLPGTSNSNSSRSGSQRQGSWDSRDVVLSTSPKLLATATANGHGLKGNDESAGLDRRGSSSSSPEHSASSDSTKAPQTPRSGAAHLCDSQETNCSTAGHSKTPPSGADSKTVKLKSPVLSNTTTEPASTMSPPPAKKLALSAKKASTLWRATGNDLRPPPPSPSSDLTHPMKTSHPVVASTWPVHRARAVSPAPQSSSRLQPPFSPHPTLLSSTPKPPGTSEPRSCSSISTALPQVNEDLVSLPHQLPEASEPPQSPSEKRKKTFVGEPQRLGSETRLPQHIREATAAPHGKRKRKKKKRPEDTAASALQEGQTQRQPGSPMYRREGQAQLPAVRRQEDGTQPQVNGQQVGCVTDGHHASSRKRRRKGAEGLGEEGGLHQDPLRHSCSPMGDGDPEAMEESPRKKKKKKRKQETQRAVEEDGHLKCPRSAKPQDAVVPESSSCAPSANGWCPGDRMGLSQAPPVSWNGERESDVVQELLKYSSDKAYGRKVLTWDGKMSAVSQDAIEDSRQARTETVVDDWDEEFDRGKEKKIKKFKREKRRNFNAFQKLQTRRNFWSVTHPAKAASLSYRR
Procedure, shortened: as §1

USP38 = molecular target: T2, USP38 (UniProt Q8NB14)
T2 sequence (whole entry): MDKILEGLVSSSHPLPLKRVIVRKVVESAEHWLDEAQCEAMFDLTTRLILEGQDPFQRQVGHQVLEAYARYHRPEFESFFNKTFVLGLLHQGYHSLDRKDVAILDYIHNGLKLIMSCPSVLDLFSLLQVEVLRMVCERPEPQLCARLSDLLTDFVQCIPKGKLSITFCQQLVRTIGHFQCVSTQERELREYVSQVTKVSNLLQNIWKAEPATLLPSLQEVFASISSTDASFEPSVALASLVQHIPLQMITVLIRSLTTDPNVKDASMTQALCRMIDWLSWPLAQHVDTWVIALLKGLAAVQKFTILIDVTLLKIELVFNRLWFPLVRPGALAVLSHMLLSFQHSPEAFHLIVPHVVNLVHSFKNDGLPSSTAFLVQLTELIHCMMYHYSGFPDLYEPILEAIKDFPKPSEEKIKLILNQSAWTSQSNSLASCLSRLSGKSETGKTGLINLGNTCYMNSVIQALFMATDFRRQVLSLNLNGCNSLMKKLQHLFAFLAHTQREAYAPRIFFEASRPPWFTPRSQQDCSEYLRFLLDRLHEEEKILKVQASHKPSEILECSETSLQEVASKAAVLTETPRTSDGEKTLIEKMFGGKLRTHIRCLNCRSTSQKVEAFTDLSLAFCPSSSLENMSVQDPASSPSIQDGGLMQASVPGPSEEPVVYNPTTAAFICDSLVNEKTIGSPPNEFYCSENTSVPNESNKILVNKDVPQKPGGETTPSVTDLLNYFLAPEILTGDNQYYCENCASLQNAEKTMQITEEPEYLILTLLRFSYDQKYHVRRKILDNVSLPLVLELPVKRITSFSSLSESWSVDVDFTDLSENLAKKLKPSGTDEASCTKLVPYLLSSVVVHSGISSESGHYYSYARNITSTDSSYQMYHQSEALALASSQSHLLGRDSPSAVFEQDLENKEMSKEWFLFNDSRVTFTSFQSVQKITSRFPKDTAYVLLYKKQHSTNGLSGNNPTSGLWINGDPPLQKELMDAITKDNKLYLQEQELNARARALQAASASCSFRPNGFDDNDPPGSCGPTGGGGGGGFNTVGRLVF
Procedure, shortened: as §1

USP39 = molecular target: T3, USP39 (UniProt Q53GS9)
T3 sequence (whole entry): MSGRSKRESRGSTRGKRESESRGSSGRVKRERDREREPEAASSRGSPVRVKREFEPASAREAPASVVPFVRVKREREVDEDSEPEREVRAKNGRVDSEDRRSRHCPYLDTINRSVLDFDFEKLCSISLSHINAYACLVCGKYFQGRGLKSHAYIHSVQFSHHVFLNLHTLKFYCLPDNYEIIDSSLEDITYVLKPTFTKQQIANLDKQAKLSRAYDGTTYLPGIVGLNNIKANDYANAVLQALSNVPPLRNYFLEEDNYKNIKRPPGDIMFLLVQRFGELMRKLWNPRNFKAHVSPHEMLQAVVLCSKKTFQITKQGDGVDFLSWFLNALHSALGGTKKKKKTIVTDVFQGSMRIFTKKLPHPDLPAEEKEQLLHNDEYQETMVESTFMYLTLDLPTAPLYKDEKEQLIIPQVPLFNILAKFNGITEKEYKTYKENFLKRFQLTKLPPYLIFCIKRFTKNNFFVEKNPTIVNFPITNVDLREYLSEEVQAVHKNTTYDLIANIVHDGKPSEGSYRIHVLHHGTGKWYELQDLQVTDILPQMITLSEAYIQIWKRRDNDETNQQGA
Procedure, shortened: as §1

USP4 = molecular target: T4, USP4 (UniProt Q13107)
T4 sequence (whole entry): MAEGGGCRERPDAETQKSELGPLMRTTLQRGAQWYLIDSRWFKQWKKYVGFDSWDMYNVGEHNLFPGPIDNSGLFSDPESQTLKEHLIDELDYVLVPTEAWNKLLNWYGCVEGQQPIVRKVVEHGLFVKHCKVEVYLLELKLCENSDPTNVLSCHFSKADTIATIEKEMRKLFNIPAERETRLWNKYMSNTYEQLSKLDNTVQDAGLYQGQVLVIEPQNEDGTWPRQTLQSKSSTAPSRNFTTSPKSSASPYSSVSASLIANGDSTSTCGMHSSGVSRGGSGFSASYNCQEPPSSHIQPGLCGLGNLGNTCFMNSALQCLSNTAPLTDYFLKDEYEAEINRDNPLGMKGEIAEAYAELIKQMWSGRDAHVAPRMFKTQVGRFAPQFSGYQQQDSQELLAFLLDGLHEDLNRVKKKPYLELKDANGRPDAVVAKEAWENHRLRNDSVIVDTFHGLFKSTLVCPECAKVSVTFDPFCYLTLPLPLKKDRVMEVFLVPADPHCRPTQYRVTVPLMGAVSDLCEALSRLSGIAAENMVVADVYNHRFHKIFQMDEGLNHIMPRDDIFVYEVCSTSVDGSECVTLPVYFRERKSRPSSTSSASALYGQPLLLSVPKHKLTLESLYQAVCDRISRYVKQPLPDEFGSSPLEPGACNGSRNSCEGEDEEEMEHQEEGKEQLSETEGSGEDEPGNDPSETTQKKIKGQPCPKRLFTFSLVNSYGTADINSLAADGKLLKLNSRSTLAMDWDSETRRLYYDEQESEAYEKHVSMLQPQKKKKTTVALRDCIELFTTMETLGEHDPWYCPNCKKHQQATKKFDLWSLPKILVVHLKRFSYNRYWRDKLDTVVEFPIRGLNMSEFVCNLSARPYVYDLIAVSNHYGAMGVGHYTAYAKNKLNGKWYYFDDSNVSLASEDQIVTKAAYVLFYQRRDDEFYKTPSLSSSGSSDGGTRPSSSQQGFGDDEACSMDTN
Procedure, shortened: as §1

Measured: log2 ratio of Biotin-Ahx-Ub-VS probe labelling

Chain of USP34 (Q70CQ2 whole entry, the tested form may be a part): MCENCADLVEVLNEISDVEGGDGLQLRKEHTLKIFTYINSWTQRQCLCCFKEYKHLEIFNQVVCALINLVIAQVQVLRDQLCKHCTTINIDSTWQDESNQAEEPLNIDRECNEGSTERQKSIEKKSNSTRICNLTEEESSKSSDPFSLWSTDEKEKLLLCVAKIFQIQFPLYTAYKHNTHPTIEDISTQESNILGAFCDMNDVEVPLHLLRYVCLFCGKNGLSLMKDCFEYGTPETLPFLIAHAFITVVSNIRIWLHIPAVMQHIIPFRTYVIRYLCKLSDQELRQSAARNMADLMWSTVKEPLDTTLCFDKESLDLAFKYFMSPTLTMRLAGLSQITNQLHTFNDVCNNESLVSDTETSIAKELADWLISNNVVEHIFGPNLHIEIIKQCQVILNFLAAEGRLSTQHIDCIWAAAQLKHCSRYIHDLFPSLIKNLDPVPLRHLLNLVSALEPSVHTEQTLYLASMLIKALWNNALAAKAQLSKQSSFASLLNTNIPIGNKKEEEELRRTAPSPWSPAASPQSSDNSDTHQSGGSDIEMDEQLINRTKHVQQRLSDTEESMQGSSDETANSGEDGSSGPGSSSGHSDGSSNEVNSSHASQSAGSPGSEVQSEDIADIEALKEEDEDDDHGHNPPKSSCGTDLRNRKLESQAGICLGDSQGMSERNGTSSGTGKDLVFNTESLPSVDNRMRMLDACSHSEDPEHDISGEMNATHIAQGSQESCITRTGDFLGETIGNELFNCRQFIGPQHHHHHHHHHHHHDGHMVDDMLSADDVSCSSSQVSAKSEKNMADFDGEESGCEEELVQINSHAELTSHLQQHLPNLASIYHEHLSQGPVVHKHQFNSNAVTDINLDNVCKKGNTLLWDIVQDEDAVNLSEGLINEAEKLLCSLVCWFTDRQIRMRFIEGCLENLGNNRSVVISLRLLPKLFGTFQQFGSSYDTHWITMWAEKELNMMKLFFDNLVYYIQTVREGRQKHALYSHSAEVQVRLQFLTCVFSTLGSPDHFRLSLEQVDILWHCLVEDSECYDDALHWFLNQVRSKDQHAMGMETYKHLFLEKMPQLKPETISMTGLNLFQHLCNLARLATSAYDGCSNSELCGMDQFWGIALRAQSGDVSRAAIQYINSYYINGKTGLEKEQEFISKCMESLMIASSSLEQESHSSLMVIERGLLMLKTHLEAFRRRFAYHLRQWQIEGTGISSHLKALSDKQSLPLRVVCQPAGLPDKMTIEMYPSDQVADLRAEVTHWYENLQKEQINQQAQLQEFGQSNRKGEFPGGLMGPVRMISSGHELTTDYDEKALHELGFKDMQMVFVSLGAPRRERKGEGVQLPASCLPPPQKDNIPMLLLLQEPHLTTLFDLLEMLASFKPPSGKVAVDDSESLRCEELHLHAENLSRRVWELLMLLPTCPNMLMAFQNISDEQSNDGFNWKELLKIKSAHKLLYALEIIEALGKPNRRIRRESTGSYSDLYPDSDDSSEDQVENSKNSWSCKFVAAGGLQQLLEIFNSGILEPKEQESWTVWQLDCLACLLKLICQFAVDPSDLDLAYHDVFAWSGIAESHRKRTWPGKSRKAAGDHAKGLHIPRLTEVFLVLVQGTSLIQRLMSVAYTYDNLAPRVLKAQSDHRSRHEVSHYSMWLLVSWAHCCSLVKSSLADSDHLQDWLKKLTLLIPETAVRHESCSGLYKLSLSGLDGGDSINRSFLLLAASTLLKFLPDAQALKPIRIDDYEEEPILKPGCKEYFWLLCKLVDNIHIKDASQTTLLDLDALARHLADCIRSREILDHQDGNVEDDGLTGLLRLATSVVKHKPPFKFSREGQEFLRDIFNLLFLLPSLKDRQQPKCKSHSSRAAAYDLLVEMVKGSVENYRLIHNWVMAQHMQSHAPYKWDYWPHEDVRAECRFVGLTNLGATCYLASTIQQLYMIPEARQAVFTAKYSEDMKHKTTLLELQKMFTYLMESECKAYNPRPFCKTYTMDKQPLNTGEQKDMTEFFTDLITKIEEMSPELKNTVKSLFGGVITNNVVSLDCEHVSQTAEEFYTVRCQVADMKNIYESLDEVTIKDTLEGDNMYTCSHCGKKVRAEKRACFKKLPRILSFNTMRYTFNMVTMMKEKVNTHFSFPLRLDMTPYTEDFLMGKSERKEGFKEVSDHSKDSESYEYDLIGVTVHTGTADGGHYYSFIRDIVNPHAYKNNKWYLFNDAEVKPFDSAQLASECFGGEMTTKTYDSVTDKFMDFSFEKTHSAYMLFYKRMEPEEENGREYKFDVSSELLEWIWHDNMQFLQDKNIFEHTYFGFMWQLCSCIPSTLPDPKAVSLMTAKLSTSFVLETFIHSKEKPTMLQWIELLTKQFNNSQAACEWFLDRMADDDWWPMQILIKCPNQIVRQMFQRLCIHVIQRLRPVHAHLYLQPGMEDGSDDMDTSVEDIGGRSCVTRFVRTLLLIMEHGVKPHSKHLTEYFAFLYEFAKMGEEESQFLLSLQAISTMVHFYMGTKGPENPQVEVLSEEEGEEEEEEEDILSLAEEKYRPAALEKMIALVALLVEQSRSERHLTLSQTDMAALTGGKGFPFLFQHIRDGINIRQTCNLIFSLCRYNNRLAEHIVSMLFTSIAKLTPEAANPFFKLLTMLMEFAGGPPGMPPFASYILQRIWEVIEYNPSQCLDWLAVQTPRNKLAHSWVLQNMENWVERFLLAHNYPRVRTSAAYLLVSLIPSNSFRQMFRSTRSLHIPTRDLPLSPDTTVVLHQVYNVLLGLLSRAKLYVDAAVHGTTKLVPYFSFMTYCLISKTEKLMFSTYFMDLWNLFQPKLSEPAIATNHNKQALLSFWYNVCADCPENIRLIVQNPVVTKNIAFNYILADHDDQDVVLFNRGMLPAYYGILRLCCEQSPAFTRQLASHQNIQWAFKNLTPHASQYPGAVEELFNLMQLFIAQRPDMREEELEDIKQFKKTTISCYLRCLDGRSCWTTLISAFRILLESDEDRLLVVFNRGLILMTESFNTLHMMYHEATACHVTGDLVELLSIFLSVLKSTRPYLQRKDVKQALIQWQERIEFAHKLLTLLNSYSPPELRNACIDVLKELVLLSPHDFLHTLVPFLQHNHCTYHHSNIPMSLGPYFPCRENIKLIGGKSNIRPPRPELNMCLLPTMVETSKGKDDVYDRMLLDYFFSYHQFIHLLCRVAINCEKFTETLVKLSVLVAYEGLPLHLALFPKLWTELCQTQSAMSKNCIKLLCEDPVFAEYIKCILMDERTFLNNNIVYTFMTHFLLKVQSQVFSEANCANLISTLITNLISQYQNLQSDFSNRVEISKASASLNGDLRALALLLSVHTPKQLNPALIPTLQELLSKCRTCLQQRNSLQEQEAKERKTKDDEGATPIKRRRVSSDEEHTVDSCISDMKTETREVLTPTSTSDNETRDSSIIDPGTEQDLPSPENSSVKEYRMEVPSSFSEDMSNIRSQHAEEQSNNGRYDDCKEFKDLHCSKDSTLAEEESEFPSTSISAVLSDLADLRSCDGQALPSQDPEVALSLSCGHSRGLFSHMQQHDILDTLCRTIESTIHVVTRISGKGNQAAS

Cl.O=C(CCl)NCCc1ncc(F)cc1F
inactive: USP34 -0.216 | USP36 -0.308 | USP38 -0.203 | USP39 -0.202 | USP4 0.0209

— the supplement of paper PMC11732987, “Enantioselective OTUD7B fragment discovery through chemoproteomics screening and high-throughput optimisation” (Communications Chemistry, 2025)
